Assay results taken from PubChem BioAssay (NCATS).
Results filed as inconclusive are left out. A call without a number means that no potency is given here. Calls of active or inactive are those of the source. The call rests on the fitted dose curve; in most records, active means well fitted inhibition curve with a large enough effect; inconclusive means small, poorly fitted or top-dose-only effect; inactive means no such curve, though single readings can be large or run the other way.

Biological target: Cytochrome P450 2C19 (Homo sapiens) (UniProt P33261)
Sequence (P33261 whole entry, looked up): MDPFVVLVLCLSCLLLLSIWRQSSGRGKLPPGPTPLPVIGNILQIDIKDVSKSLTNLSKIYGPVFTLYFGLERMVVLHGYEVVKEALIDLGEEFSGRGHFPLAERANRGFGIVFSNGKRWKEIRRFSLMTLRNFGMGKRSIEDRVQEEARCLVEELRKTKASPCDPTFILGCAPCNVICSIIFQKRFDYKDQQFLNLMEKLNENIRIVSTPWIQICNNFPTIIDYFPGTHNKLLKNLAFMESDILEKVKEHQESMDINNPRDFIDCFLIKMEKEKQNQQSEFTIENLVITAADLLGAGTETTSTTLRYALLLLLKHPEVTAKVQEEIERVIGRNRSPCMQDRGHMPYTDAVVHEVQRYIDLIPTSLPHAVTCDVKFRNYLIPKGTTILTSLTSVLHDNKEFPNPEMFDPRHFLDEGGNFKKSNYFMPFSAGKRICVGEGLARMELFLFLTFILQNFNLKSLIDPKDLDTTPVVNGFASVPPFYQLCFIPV
Assay: qHTS Assay for Inhibitors and Substrates of Cytochrome P450 2C19 (AID 899); further: nearly all actives have a fitted effect of over 60% in size
Details: recombinant CYP2C19, luciferin-H EGE luminescence; series mostly up to 11.4 µM
Procedure, shortened: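 Luminescence readout of luciferin formed from 10uM Luciferin-H EGE (KM level) by 5 nM CYP2C19 in 50mM KPO4. 60 min NADPH-driven reaction at 37C after 10 min compound preincubation; data scaled to 57uM ketoconazole inhibition.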
Potency means the concentration at half of the fitted maximal effect.

| Structure (SMILES) | Potency |
| --- | --- |
| C/C=C/OC(=O)NC(c1ccccc1)[C@]1(C(C)=O)CCCC1=O (stereo partly drawn) | 199 nM (active) |
| COc1ccc(OC)c(-c2ccccc2/C=N/NS(=O)(=O)c2ccc(C)cc2)c1 | 100 nM (active) |
| COC(=O)C(/C=C/C(C)Cc1cc(Br)cc(OCc2ccccc2)c1OC)OCc1ccccc1 (stereo not drawn) | inactive |
| CC1CCC2C(=O)N3C(CCC(C)[C@H]3c3cccc(N4CCCC4=O)c3)C(=O)N2C1c1cccc(N2CCCC2=O)c1 (stereo partly drawn) | inactive |
| C[C@@H]1/C=C\CC(=O)OC[C@H](C)C(=O)N[C@@H](Cc2ccccc2)C(=O)OC1 | inactive |
| CC1CCC2C(=O)OC(CO)CN2C1c1ccc(Br)cc1 (stereo not drawn) | 158 nM (active) |
| CC1CCC2C(=O)N3C(CCC(C)C3c3ccccc3Br)C(=O)N2C1c1ccc(C#CCN(C)C)cc1 (stereo not drawn) | inactive |
| CC(=O)OC[C@@H]1O[C@H](C/C=N\OCC[C@H]2C=C[C@H](OC(C)=O)[C@@H](COC(C)=O)O2)C=C[C@@H]1OC(C)=O | inactive |
| COc1ccc(OC2C(O)COC2/C=C/c2ccccc2)cc1 (stereo not drawn) | 2000 nM (active) |
| C=CCc1cccc(C2C(C)CCC3C(=O)N4C(CCC(C)C4c4cccc(CC=C)c4)C(=O)N32)c1 (stereo not drawn) | inactive |
| CCCCCCCC#Cc1ccccc1C(NC(=O)OC)C(C(=O)OC)C(=O)OC (stereo not drawn) | 2510 nM (active) |
| CC1CCC2C(=O)OC(CN3C(=O)c4ccccc4C3=O)CN2C1c1ccc(Br)cc1 (stereo not drawn) | inactive |
| COC(=O)[C@@H]1CC[C@H](C)[C@@H](c2ccc(C)cc2)N1C(=O)c1ccc(/C=N\OC[C@@H]2O[C@H](c3ccccc3)C=C[C@@H]2Oc2ccc(OC)cc2)cc1 | 50.1 nM (active) |
